Bioassay records deposited in PubChem BioAssay by several laboratories.
HDAC3 inhib: HDAC3 deacetylase inhibitors, primary screen, biochemical, fluorescence, cell-free homogeneous; Histone deacetylase 3 (Homo sapiens), O15379; recombinant HDAC3, fluorogenic peptide/trypsin coupled; actives 0.15% (n = 320,000); inhibition, % at 8.3 µM; in the data active means inhibition above about 26%, passing the limit was not always enough; inconclusive means no clear call, values can overlap the other calls
LANA-H2B inh: blockers of LANA interaction with H2A/H2B – biochemical, FP readout, HTS, primary screen; Protein LANA1 (Human herpesvirus 8 type P (isolate GK18)), Q9QR71; inhibition, % (concentration not given with the values); actives 0.6% (n = 320,000); cell-free LANA-H2A/H2B peptide, fluorescence polarization; in the data active means inhibition mostly above about 10%, no sharp cut-off; inactive means mostly below about 6.7%
IDE cell activ: human IDE activators in live cells, primary screen, fluorescence polarization, HEK cells, FAbeta-B substrate; FAbeta-B cleavage; 0% vehicle, 100% cell-free pure enzyme wells; activation, % at 5.96 µM; actives 0.073% (n = 340,000);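 active means activation above the mean of all tested compounds plus 3 SD, set per screening campaign, cut at about 17% in these data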
Target sequence (P14735 whole entry, looked up): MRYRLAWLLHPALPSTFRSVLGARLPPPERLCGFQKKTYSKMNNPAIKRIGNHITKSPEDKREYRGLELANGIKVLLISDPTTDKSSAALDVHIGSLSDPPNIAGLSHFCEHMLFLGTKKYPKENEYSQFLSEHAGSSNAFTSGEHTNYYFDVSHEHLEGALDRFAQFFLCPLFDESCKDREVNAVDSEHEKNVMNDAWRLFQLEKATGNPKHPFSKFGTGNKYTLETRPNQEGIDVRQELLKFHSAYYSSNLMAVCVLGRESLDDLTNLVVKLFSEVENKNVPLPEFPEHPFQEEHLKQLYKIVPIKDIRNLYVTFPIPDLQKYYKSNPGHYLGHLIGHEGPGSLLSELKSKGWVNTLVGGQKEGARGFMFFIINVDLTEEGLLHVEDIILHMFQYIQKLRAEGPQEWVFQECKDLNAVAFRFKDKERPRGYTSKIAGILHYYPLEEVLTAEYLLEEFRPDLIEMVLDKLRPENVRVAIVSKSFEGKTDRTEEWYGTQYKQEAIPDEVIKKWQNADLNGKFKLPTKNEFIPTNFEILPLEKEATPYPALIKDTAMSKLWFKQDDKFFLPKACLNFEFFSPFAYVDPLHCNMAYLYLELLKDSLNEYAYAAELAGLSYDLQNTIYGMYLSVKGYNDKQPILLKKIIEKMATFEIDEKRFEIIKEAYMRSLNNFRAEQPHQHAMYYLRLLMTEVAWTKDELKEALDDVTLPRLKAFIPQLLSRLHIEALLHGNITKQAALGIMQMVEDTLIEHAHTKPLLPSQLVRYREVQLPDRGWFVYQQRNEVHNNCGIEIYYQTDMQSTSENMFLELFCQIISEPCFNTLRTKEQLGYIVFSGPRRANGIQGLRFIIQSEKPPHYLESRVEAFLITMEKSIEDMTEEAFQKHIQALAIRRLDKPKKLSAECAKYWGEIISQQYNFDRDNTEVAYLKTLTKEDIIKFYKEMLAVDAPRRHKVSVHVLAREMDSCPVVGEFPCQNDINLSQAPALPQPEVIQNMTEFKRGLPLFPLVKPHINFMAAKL
IDE cell inh: human IDE inhibitors in live cells, primary screen, fluorescence polarization, HEK cells, FAbetaB substrate; Insulin-degrading enzyme (Homo sapiens), P14735; FAbetaB cleavage; inhibition, % at 5.59 µM; actives 0.41% (n = 320,000); AID 434962, 2010;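 active means percent inhibition above the average of all tested compounds plus 3 SD, set per screening campaign, cut at about 16% in these data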;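 further: IDE supplied by intact live HEK cells; FP after avidin binding of uncleaved biotin substrate so inhibition keeps polarization high; 0% = DMSO wells and 100% = 60 µM reference IDE inhibitor Ii1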
SUMO Mot1 rescue: yeast Mot1-301 growth rescue at high temperature, primary screen, SUMOylation pathway inhibitor project, S. cerevisiae, ATP luminescence, 38.5C; S. cerevisiae Mot1-301 growth rescue; percent above DMSO median, 100 means doubled; growth rescue, % at 18.8 µM; actives 1% (n = 320,000);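 active means every valid replicate shows activation above 250% relative to neutral control wells; inactive means the rest, any valid replicate at or below 250%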;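 further: OY570 slx delta 5 strain wells were the positive control but not used for scaling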
* hit, by the source's call; i = inactive; ? = inconclusive; nt = no result shown; + = active, no number. Most compounds without a hit are left out; they make up all but 2.1% or so of the library.

SMILES | HDAC3 inhib | LANA-H2B inh | IDE cell activ | IDE cell inh | SUMO Mot1 rescue
CCCCN(C)C1=CC2=CC(=C(C#N)C#N)CCC2CC1 (stereo not given) | 1 | 0 | 46* | -13 | -5
CC(C)C(OC(=O)CN1C(=O)COc2ccccc21)C(=O)NC1CCCCC1 (stereo not given) | -9 | -2 | -1 | -2 | 13
c1ccc(C[C@H]2CN=C(Nc3ccccc3)N2CC2CCCCCC2)cc1 | 4 | -6 | 7 | -5 | -15
COc1ccc(Nc2nc(C(=O)N3CCc4ccccc4C3)cs2)cc1 | 4 | 19* | 0 | 7 | -6
Nc1ccc(N)c(C(=O)O)c1 | 2 | -0.2* | 7 | -2 | 282
COc1ccc(Cl)cc1NC(=O)c1cc(-c2ccc(C)cc2O)n[nH]1 | -1 | 23* | 0 | 14 | 5
N#CC(C#N)=C1C=C2C=C(N3CCCCC3)CCC2CC1 (stereo not given) | -1 | -152 | nt | -30 | 64
CCOc1ccc(/C=N/NC(=O)Cc2csc(Nc3cccc(C(F)(F)F)c3)n2)c(OCC)c1 | 36* | 0 | 3 | 2 | nt
CC1CCCC(C)N1C(=O)COC(=O)C12CC3CC(CC(Cl)(C3)C1)C2 (stereo not given) | -8 | 17* | 4 | 6 | -24
COC(=O)c1sc2ccccc2c1NC(=O)c1ccc(S(=O)(=O)N2CCC(C)CC2)cc1 | 0 | 5 | 7 | -1 | -4
NC(=O)c1ncc(C(F)(F)F)cc1Oc1cccc(C(F)(F)F)c1 | -4 | 3 | 14 | 2 | 309*
Cc1ccc(C)c(N2CCN(S(=O)(=O)c3ccc(-c4cc(C)no4)s3)CC2)c1 | -2 | -4 | -6 | 8 | -8
O=[N+]([O-])c1cccc(NC(=S)Nc2nc(-c3ccccc3Cl)cs2)c1 | nt | 6 | 2 | 7 | 1
C=CSc1sc(Cl)c(N(CC)CC)c1[N+](=O)[O-] | 3 | 5 | nt | 5 | 28
CC(C)=CCC/C(C)=C/CNC(=O)C[C@H]1C[C@H](C(=O)N2CCOCC2)[C@@]2(CCC3CCCC3)c3[nH]c4cc(-c5ccco5)ccc4c3CCN2C1=O | nt | nt | 5 | nt | nt
CC(C)Cc1nnc(NC(=O)CCC(=O)N2CCN(C3CCCC3)CC2)s1 | -5 | 2 | 0 | -2 | -7
O=C(c1cccn2c(=O)c3ccccc3nc12)N1CCN(Cc2ccc3c(c2)OCO3)CC1 | nt | nt | -26 | 12 | nt
COc1cc(C=O)ccc1Oc1nc(Nc2ccc(F)cc2F)nc(N2CCOCC2)n1 | -14 | -2 | nt | 2 | 334*
O=C(COC(=O)c1c[nH]c(=O)[nH]c1=O)Nc1ccccc1Br | nt | -1 | 16 | -3 | 808*
C=CCOc1ccc(/C(O)=C2/C(=O)C(=O)N(CCCN3CCOCC3)C2c2ccccc2)cc1 (stereo not given) | 5 | 0 | 0 | 0 | -14
Cc1ccc(S(=O)(=O)N2CCN(CC(O)COc3ccccc3)CC2)cc1 (stereo not given) | 5 | 3 | 1 | 1 | -21
BrC(/C=C\c1ccccc1)=N/Nc1nc(N2CCOCC2)nc(N2CCOCC2)n1 | -4 | -8 | 3 | 4 | 320*
O=c1[nH][nH]c(-c2ccccc2O)c1C(C[N+](=O)[O-])c1ccc(Cl)cc1Cl (stereo not given) | nt | nt | 3 | 3 | 269*
Cc1ccc(N/N=C/c2cccnc2)cc1 | -2 | -1 | 1 | 9 | 289*
CN(CCc1ccccn1)c1ncnc2[nH]ncc12 | -9 | 7 | 3 | -4 | -5
SMILES | HDAC3 inhib | LANA-H2B inh | IDE cell activ | IDE cell inh | SUMO Mot1 rescue
O=C(COC(=O)c1ccccc1C(=O)c1ccccc1)NCc1ccc(F)cc1 | 4 | 0 | 1 | 6 | 337*
Cc1ccc(N(C(=O)CNC(=O)c2ccco2)C(C(=O)NC2CCCCC2)c2cccnc2)cc1C (stereo not given) | -3 | 0 | -2 | -3 | -2
COc1ccccc1-c1c(C)oc2cc(OC(=O)c3ccco3)ccc2c1=O | 31* | 0 | -8 | 8 | 86
Cc1ccc(C)n1-n1c(C)nc2sc3c(c2c1=O)CCCCC3 | 3 | -1 | 0 | 0 | nt
O=C(O)c1ccccc1C(=O)NCc1ccc(F)cc1 | -2 | 20* | 2 | 2 | 50
CC(=O)Nc1ccc(S(=O)(=O)N(C)CC(=O)OC2CCCCC2=O)cc1 (stereo not given) | -4 | 59* | 5 | 7 | -5
CCCCN(C)CC(O)Cn1cc(/C=C/C(=O)c2cccs2)c2ccccc21 (stereo not given) | 3 | + | -14 | 5 | -9
CCOC(=O)c1nc(N/N=C/c2ccccc2)sc1Br | 3 | 1 | 6 | -2 | -15
S=C(c1ccc(OCc2ccccc2)cc1)N1CCCC1 | -2 | -22 | 5 | 2 | -7
CC1(NC(=O)Cc2ccc(Cl)c(Cl)c2)CCS(=O)(=O)C1 (stereo not given) | 0 | 1 | 3 | -4 | -12
Cc1ccc(C(CNS(=O)(=O)c2ccc([N+](=O)[O-])cc2)N2CCN(C)CC2)cc1 (stereo not given) | -4 | 4 | 2 | -3 | 42
O=S(=O)(C=C(c1ccccc1)c1ccccc1)c1ccccc1 | 1 | 15* | 4 | 6 | -9
CCSC1=N/C(=C\C=C2/Oc3ccccc3N2CC)C(=O)S1 | nt | -12 | -35 | 20* | -3
O=C(NC(Cc1ccccc1)C(=O)Oc1ccc2c(C(F)(F)F)cc(=O)oc2c1)OCc1ccccc1 (stereo not given) | 4 | 175* | -4 | 15 | 67
O=C(c1cccc2ccccc12)N1CCCCC1 | 0 | 11* | 6 | -2 | 172
CCCC(=O)Nc1ccc(NC(=O)c2ccccn2)cn1 | 0 | 39* | 6 | 1 | nt
CC1CCN(C(=O)COC(=O)C23CC4CC(CC(O)(C4)C2)C3)CC1 | -1 | -1 | 8 | 0 | 2
O=C(N/N=C/c1ccccc1[N+](=O)[O-])C(=O)N1CCCC1 | 4 | -1 | 1 | 4 | 355*
COc1ccc(C(=O)NCC(=O)N/N=C/c2ccc(C)o2)cc1OC | 56* | -6 | -1 | -2 | 1
O=C(Cn1nc(Cc2cccnc2)c2ccccc2c1=O)Nc1cc(F)ccc1F | -3 | -2 | 4 | -2 | 1
CC1CCCC(C)N1C(=O)COC(=O)c1c[nH]c2ccccc12 (stereo not given) | 5 | -1 | 2 | -5 | 2
CCc1ccc2oc(=O)cc(CN3CCOCC3)c2c1 | 6 | -1 | -1 | 4 | -12
N#C/C(=C/c1ccc(-c2ccc(S(N)(=O)=O)cc2)o1)C(=O)Nc1ccccc1 | 4 | -2 | 1 | 3 | 8
CCC(=O)c1ccc(CCCCCC(=O)O)s1 | -2 | 1 | 3 | -3 | 2
CCOc1ccc(NC(=O)C(CC)n2nc(C)c3c(C)n(-c4ccccc4)nc3c2=O)cc1 (stereo not given) | -1 | -1 | 0 | 2 | 49
CC(C(=O)NC1CCCC1)N1CCN(S(=O)(=O)c2ccc(C(C)(C)C)cc2)CC1 (stereo not given) | 7 | -2 | 4 | -2 | -15
